This passage reports growth results from PubChem BioAssay (NCI).

About 83,000 compounds went through this panel and 20% of them were active in at least one assay; those are over-represented in the sample as a whole.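 In brief: 96-well plates, 48 h treatment, single concentration, percent growth endpoint.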 A number with no mark means an inactive call. Active and inactive are the calls of the source. The calls were made as follows: active = growth percent below 10; inactive = the rest.

Test systems include HCT-15 colon; HT29 colon; SNB-75 CNS; SNB-19 CNS; U251 CNS; PC-3 prostate; SK-MEL-5 melanoma; UACC-62 melanoma; LOX IMVI melanoma; SK-MEL-28 melanoma.
Holding throughout (assay): NCI-60 one-dose screen, 48 h (100 = growth as untreated, 0 = no growth, -100 = all killed)
Common to all, as to settings: 10 µM unless noted

In the case of `O=CN1N=C(c2cccc(Nc3ccncc3)c2)CC1c1ccc2c(c1)OCO2` (stereo not given), the growth was 95.7% in the test on HCT-15 colon; 69.8% with HT29 colon; 88.4% with SNB-75 CNS; 99.7% in the test with SNB-19 CNS; 94.8% in the test on U251 CNS; 84.9% in the test on PC-3 prostate. Besides, the growth in the test on SK-MEL-5 melanoma was 91.8%; with UACC-62 melanoma it was 99.6%; in the test on LOX IMVI melanoma, 95.3%; in the test with SK-MEL-28 melanoma, 97.7%.
In the case of `C=C(C)[C@@H]1CC[C@]2(C#N)CC[C@]3(C)[C@H](CC[C@@H]4[C@@]5(C)CCCNC(C)(C)[C@@H]5CC[C@]43C)[C@@H]12`, the growth in the test with HCT-15 colon is 23%; in the test with HT29 colon, 9.37% (active); in the test on SNB-75 CNS it was 83.9%; with SNB-19 CNS, 78.6%; in the test with U251 CNS, 16.7%; with PC-3 prostate, 68.7%. In addition, the growth in the test on SK-MEL-5 melanoma is 86.4%; with UACC-62 melanoma, 88.6%; in the test on LOX IMVI melanoma, -44.3% (active); in the test with SK-MEL-28 melanoma it was 97.3%.
With `CC1=C(C(=O)OCc2ccccc2)C(c2ccc3c(c2)OCO3)n2c(nc3ccccc32)N1` (stereo not given), the growth in the test on HCT-15 colon was 30.4%; in the test on HT29 colon, 14.4%; with SNB-75 CNS, -6.67% (active); in the test on SNB-19 CNS, 41.6%; in the test on U251 CNS it was 36.3%; with PC-3 prostate, 41.1%. Also, the growth in the test on SK-MEL-5 melanoma is 25.5%; in the test on UACC-62 melanoma, 46.2%; in the test on LOX IMVI melanoma, 34.6%; with SK-MEL-28 melanoma, 61.8%.
On to `CCOC(=O)C#Cc1c(CC(=O)OCC)nnn1[C@H]1O[C@@H](CO)[C@@H]2OC(C)(C)O[C@@H]21`, for which the growth in the test with HCT-15 colon is -12.8% (active); with HT29 colon, 29.2%; in the test with SNB-75 CNS it was 76.4%; in the test on SNB-19 CNS, 97.7%; in the test with U251 CNS it was 96.9%; in the test on PC-3 prostate, 89.4%. The growth was 97.2% with SK-MEL-5 melanoma, 84.8% with UACC-62 melanoma, 47.3% in the test with LOX IMVI melanoma and 86.6% with SK-MEL-28 melanoma.
Turning to `COc1cccc(CNc2nnc(C)c(C)n2)c1O`, the growth with HCT-15 colon was 98.9%; in the test on HT29 colon it was 105%; in the test with SNB-75 CNS, 100%; with SNB-19 CNS, 93.4%; with U251 CNS it was 99.1%; in the test on PC-3 prostate, 87.2%. For the same molecule, the growth in the test with SK-MEL-5 melanoma was 91.6%; with UACC-62 melanoma it was 97.1%; in the test with LOX IMVI melanoma, 98.8%; with SK-MEL-28 melanoma it was 109%.
Regarding `Cc1c(Cl)cccc1NC(=O)c1sc2nc3c(cc2c1N)CCCC3`, the growth in the test on HCT-15 colon is 24.1%; in the test with HT29 colon, 8.28% (active); with SNB-75 CNS, 29.6%; with SNB-19 CNS, 32.6%; in the test with U251 CNS, 21%; in the test on PC-3 prostate, 42.1%. Moreover, the growth was 31% with SK-MEL-5 melanoma, 17.3% in the test with UACC-62 melanoma, 39.1% in the test on LOX IMVI melanoma and 68.6% in the test on SK-MEL-28 melanoma.
Take `CCCCC/C=C/CCC(=O)N[C@H]1[C@H](Oc2c3cc4cc2Oc2ccc(cc2Cl)[C@@H](O[C@@H]2O[C@H](CO)[C@@H](O)[C@H](O)[C@H]2NC(C)=O)[C@@H]2NC(=O)[C@H](NC(=O)[C@@H]4NC(=O)[C@H]4NC(=O)[C@@H](Cc5ccc(c(Cl)c5)O3)NC(=O)[C@@H](N)c3ccc(O)c(c3)Oc3cc(O)cc4c3)c3ccc(O)c(c3)-c3c(O[C@H]4O[C@H](CO)[C@@H](O)[C@H](O)[C@@H]4O)cc(O)cc3[C@H](C(=O)O)NC2=O)O[C@H](CO)[C@H](O)[C@@H]1O`: the growth in the test with HCT-15 colon is 111%; with HT29 colon it was 103%; in the test on SNB-75 CNS, 109%; in the test on SNB-19 CNS it was 87.3%; in the test with U251 CNS, 95.7%; in the test with PC-3 prostate it was 89.9%. Besides, the growth in the test on SK-MEL-5 melanoma was 108%; in the test with UACC-62 melanoma it was 96.4%; in the test on LOX IMVI melanoma it was 91.5%; with SK-MEL-28 melanoma, 119%.
For `CNC(=O)c1cc(Oc2ccc3nc(NC(=O)NC(C)C)sc3c2)ccn1`, the growth in the test on HCT-15 colon was 55.9%; in the test on HT29 colon, 33.3%; in the test with SNB-75 CNS, 93.9%; in the test on SNB-19 CNS it was 82.3%; with U251 CNS it was 51.6%; with PC-3 prostate it was 70.1%. Also, the growth in the test with SK-MEL-5 melanoma is 65.3%; with UACC-62 melanoma it was 68.6%; with LOX IMVI melanoma, 68.8%; with SK-MEL-28 melanoma it was 85.8%.
Take `c1ccc2cc(Cn3cc[n+](Cc4ccc5ccccc5c4)c3)ccc2c1`: the growth was 91.2% in the test with HCT-15 colon; -31% (active) in the test with HT29 colon; 19.3% in the test with SNB-75 CNS; 29.8% in the test with SNB-19 CNS; 21.8% with U251 CNS; 15.4% in the test with PC-3 prostate. In addition, the growth with SK-MEL-5 melanoma was -46.4% (active); in the test on UACC-62 melanoma, 10.3%; in the test on LOX IMVI melanoma, 37.5%; in the test on SK-MEL-28 melanoma it was 20.3%.
`C#CCOc1cccc(Nc2c(Cl)c(CCl)nc3ccc(Oc4ccccc4)cc23)c1`: the growth in the test on HCT-15 colon was 12.3%; in the test with HT29 colon, 7.96% (active); with SNB-75 CNS it was 75.5%; with SNB-19 CNS, 62.5%; in the test on U251 CNS, 24.9%; in the test with PC-3 prostate, 78%. In addition, the growth was 30.4% in the test with SK-MEL-5 melanoma, 39.9% in the test on UACC-62 melanoma, -34.1% (active) with LOX IMVI melanoma and 65.4% in the test on SK-MEL-28 melanoma.
Turning to `C=C(CNCCO)[C@@H]1CC[C@]2(CO)CC[C@]3(C)[C@H](CC[C@@H]4[C@@]5(C)CCC(NCCO)C(C)(C)[C@@H]5CC[C@]43C)[C@@H]12` (stereo not given in full), the growth in the test with HCT-15 colon is 71.6%; in the test with HT29 colon, 12.7%; in the test with SNB-75 CNS it was 66.8%; in the test on SNB-19 CNS, 83.6%; in the test with U251 CNS it was 31.4%; in the test on PC-3 prostate it was 75.2%. In addition, the growth in the test with SK-MEL-5 melanoma is 65.2%; with UACC-62 melanoma it was 94.6%; with LOX IMVI melanoma, 33.3%; in the test with SK-MEL-28 melanoma, 80.7%.
